Drawing on article PMC7862700, “An all-to-all approach to the identification of sequence-specific readers for epigenetic DNA modifications on cytosine”, this text covers binding signal for one sequence.

Holding throughout (assay): DAPPL (digital affinity profiling via proximity ligation, sequencing); 10 mM Tris-HCl pH 7.5, 50 mM NaCl, 1 mM DTT, 4% glycerol, room temperature, 30 min; GST-TFs on glutathione beads, 16-mer random dsDNA library, 0.1% formaldehyde crosslink after washing; high values mean tight binding
One assay concerns the target T1, FEV (Homo sapiens, UniProt Q99581 1-238).
T1 sequence: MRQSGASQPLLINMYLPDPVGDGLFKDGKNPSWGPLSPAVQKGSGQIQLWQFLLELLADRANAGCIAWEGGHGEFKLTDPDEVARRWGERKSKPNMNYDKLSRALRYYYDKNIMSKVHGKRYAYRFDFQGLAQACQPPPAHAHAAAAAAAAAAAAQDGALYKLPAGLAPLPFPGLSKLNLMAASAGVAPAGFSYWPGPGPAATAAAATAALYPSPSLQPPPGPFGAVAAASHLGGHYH
Particulars: protein: recombinant; tags: N-terminal GST; dsDNA, one strand shown. In short, it runs like this: (§1)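 In yeast, human transcription factors were expressed with a GST fusion, then pulled down on glutathione beads and given DNA barcodes. Pooled with a tag-only sample, they were exposed to 200 nmole of a 16-mer random double-stranded DNA library (Tris/NaCl/DTT/glycerol buffer, room temperature, 30 min), washed, crosslinked with 0.1% formaldehyde, proximity-ligated using BsaI/T4 ligase for 1 h at 37 °C, PCR-amplified and read on an Illumina NextSeq500. Each hexamer's frequency of reads for a factor, divided by the matching frequency for the tag-only sample, gives the binding signal.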

A further assay deals with ETV5 (Homo sapiens, UniProt P41161 1-510). Particulars: protein: recombinant; tags: N-terminal GST; dsDNA, one strand shown. Put shortly:
as §1

A further assay concerns the target HSF1 (Homo sapiens, UniProt Q00613 1-529). Particulars: protein: recombinant; tags: N-terminal GST; chain copies: 3; dsDNA, one strand shown. Put shortly:
as §1

The next assay deals with T2, SPIC (Homo sapiens, UniProt Q8N5J4 1-248).
T2 sequence: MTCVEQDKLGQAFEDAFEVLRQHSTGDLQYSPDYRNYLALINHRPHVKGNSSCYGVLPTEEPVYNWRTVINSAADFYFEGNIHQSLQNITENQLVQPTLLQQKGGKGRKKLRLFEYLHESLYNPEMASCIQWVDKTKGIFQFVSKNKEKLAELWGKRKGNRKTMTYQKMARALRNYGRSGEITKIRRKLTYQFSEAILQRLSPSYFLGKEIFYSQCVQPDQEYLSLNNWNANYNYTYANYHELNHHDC
Particulars: protein: recombinant; tags: N-terminal GST; dsDNA, one strand shown. Put shortly:
as §1

Another assay deals with ELF4 (Homo sapiens, UniProt Q99607 1-663). The settings on record: protein: recombinant; tags: N-terminal GST; dsDNA, one strand shown. In short, it runs like this:
as §1

The target of the next assay is T3, ELK4 (Homo sapiens, UniProt P28324-2 1-405).
T3 sequence: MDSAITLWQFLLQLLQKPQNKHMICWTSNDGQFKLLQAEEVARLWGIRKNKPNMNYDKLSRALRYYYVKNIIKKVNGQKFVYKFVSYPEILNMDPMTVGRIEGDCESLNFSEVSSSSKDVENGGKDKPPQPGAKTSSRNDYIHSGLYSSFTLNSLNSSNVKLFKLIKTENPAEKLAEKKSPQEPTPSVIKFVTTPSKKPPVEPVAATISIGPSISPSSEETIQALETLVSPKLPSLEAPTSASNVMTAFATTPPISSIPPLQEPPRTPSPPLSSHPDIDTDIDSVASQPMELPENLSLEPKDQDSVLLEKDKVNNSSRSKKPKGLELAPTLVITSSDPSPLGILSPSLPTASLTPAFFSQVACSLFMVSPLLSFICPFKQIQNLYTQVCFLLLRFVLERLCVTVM
The settings on record: protein: recombinant; tags: N-terminal GST; dsDNA, one strand shown. Put shortly:
as §1

Another assay addresses T4, ETV2 (Homo sapiens, UniProt O00321 1-342).
T4 sequence: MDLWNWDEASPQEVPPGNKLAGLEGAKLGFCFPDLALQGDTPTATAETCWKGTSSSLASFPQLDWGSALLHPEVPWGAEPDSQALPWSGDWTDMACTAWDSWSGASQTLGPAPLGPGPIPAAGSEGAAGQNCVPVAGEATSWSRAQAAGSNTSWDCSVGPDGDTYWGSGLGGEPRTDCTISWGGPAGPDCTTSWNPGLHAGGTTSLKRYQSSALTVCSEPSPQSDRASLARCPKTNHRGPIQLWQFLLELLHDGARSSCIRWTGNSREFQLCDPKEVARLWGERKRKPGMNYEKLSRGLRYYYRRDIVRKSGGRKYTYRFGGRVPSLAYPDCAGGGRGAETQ
The settings on record: protein: recombinant; tags: N-terminal GST; dsDNA, one strand shown. Put shortly:
as §1

In another assay the target is T5, ELF3 (Homo sapiens, UniProt P78545 1-371).
T5 sequence: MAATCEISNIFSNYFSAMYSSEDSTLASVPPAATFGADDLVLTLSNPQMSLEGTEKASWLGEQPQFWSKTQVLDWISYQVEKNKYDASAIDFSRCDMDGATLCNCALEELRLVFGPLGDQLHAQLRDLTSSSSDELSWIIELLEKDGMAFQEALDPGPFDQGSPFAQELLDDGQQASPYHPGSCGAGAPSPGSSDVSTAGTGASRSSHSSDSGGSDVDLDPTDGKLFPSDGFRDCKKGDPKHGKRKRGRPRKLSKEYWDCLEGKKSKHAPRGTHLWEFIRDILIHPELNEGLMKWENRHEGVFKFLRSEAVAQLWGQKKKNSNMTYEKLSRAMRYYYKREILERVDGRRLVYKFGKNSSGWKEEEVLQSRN
The settings on record: protein: recombinant; tags: N-terminal GST; dsDNA, one strand shown. Put shortly: as §1

In another assay the target is CRX (Homo sapiens, UniProt O43186 1-299). The settings on record: protein: recombinant; tags: N-terminal GST; dsDNA, one strand shown. In short, it runs like this:
as §1

The target in the next assay is ETV1 (Homo sapiens, UniProt P50549 1-477). The settings on record: protein: recombinant; tags: N-terminal GST; dsDNA, one strand shown. In short, it runs like this: as §1
In another assay the target is T6, ERF (Homo sapiens, UniProt P50548 1-548).
T6 sequence: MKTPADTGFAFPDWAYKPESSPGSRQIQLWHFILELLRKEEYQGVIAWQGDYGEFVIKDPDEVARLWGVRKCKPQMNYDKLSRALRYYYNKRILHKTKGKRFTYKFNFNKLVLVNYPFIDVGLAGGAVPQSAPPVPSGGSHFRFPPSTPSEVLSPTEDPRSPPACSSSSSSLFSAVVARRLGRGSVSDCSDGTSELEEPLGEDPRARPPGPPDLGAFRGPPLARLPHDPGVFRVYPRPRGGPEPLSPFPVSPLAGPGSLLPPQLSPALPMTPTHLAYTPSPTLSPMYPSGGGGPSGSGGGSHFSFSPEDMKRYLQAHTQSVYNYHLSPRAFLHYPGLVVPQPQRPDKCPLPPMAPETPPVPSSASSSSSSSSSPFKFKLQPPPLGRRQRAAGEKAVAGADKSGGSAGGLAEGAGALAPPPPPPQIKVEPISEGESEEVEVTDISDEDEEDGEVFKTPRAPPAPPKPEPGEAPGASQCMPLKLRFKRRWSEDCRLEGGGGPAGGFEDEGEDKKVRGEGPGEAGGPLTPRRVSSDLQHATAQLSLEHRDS
Particulars: protein: recombinant; tags: N-terminal GST; dsDNA, one strand shown. Put shortly: as §1

For another assay, the target named is T7, ETV3L (Homo sapiens, UniProt Q6ZN32 1-361).
T7 sequence: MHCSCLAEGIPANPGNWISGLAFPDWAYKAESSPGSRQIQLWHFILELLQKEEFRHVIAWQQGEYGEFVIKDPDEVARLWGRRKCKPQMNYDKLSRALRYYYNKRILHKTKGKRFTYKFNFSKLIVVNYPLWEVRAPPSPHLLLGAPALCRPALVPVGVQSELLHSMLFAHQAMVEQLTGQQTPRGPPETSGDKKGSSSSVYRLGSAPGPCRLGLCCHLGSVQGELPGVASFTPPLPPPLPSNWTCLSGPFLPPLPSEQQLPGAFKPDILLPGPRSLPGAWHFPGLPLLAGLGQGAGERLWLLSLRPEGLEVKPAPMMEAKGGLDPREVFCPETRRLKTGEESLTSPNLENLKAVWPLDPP
Particulars: protein: recombinant; tags: N-terminal GST; dsDNA, one strand shown. In short, it runs like this: as §1

A further assay has as its target T8, ETS2 (Homo sapiens, UniProt P15036 1-469).
T8 sequence: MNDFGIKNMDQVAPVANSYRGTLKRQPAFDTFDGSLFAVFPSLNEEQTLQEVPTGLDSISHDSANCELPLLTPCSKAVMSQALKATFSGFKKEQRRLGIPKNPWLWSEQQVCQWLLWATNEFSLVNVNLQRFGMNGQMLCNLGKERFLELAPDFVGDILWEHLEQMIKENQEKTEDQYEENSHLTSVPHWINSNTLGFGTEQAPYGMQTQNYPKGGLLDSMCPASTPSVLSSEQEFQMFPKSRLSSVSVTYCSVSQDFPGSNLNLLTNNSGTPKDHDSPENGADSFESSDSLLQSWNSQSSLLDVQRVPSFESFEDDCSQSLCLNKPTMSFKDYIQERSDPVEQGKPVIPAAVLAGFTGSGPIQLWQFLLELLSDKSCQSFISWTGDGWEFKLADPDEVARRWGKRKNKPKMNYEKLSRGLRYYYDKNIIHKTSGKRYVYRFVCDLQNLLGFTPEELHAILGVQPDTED
The settings on record: protein: recombinant; tags: N-terminal GST; dsDNA, one strand shown. In short, it runs like this:
as §1

For the next assay, the target named is T9, SPDEF (Homo sapiens, UniProt O95238 1-335).
T9 sequence: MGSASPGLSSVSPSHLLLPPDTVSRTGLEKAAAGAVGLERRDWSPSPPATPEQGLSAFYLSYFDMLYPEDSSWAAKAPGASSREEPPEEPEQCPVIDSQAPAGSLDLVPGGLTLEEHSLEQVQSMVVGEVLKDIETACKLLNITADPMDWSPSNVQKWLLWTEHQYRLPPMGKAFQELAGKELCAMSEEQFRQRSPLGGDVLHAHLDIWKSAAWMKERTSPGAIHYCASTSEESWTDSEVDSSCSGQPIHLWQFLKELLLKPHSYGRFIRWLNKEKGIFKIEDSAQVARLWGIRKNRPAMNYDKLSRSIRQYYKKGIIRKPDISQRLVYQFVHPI
Particulars: protein: recombinant; tags: N-terminal GST; dsDNA, one strand shown. Put shortly:
as §1

The next assay concerns the target T10, ETV7 (Homo sapiens, UniProt Q9Y603 1-341).
T10 sequence: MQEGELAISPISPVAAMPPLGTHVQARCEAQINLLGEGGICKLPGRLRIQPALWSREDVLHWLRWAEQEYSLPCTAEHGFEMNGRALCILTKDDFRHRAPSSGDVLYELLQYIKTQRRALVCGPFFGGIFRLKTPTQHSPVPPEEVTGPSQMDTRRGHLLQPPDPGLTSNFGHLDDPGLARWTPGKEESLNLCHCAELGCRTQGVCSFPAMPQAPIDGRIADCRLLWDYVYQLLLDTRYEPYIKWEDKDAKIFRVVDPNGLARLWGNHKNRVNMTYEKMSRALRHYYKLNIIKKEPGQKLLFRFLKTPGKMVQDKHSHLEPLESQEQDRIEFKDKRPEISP
The settings on record: protein: recombinant; tags: N-terminal GST; dsDNA, one strand shown. In short, it runs like this: as §1

The next assay addresses T11, ELF5 (Homo sapiens, UniProt Q9UKW6-2 1-255).
T11 sequence: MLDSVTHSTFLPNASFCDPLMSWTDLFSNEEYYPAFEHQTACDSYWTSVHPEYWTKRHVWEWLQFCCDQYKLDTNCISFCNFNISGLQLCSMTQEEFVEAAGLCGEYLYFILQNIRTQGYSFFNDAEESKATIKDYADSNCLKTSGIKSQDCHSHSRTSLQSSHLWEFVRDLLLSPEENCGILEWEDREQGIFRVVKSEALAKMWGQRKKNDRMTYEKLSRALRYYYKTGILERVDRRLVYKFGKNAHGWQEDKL
The settings on record: protein: recombinant; tags: N-terminal GST; dsDNA, one strand shown. Put shortly: as §1

The target of the next assay is T12, ETV3 (Homo sapiens, UniProt P41162-2 1-143).
T12 sequence: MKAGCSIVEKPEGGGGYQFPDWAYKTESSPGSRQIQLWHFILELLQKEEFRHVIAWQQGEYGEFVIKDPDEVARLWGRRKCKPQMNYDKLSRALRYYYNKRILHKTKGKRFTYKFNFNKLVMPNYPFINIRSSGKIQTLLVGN
The settings on record: protein: recombinant; tags: N-terminal GST; dsDNA, one strand shown. In short, it runs like this: as §1

A further assay deals with ETV6 (Homo sapiens, UniProt P41212 1-452). The settings on record: protein: recombinant; tags: N-terminal GST; dsDNA, one strand shown. Put shortly:
as §1

Chain of ETV6 (P41212 whole entry): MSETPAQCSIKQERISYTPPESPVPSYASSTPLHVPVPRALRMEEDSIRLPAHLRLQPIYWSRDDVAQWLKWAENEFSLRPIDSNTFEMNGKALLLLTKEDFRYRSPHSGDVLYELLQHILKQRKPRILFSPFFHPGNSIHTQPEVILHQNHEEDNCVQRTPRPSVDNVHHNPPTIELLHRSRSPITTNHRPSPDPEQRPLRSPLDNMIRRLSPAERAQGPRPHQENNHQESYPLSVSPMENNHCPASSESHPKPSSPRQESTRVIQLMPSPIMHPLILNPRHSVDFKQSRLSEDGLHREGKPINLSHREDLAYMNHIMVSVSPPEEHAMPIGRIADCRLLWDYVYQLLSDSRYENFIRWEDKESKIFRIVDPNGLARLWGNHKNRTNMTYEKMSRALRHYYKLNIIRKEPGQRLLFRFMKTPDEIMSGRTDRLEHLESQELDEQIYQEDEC
Chain of ETV1 (P50549 whole entry): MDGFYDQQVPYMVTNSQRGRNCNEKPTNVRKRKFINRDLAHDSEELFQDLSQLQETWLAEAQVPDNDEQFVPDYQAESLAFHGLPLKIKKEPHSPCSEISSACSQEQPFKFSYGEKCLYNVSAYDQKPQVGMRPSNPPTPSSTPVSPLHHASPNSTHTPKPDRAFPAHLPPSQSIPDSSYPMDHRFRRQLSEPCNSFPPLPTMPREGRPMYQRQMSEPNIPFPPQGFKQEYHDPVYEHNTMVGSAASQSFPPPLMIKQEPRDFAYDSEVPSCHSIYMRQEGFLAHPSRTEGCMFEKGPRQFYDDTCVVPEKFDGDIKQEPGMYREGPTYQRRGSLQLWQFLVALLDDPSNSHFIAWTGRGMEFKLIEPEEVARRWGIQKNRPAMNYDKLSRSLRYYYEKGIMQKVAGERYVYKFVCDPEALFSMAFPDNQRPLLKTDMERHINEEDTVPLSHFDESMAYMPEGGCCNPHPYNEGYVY
Chain of CRX (O43186 whole entry): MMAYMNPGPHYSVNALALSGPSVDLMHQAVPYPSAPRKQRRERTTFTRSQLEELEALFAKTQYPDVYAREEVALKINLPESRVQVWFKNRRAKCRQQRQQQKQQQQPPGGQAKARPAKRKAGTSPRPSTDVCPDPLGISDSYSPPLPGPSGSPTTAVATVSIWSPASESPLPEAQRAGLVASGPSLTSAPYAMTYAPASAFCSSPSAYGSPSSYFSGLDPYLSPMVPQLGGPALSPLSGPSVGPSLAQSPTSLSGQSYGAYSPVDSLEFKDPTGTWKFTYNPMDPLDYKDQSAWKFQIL
Chain of ETV5 (P41161 whole entry): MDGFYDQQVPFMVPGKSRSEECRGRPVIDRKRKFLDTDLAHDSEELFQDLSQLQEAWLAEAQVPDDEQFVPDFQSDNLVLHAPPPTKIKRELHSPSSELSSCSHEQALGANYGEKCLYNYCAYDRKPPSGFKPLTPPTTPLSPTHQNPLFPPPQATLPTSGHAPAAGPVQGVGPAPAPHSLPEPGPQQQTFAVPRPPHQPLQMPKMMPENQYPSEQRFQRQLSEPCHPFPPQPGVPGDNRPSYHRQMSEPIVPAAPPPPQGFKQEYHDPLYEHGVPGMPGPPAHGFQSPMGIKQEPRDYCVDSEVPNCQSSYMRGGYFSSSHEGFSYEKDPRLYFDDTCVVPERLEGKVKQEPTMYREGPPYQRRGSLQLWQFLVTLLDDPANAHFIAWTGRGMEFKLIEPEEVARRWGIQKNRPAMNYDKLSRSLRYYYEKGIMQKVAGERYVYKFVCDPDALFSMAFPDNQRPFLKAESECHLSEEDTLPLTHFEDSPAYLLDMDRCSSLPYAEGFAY
Chain of ELF4 (Q99607 whole entry): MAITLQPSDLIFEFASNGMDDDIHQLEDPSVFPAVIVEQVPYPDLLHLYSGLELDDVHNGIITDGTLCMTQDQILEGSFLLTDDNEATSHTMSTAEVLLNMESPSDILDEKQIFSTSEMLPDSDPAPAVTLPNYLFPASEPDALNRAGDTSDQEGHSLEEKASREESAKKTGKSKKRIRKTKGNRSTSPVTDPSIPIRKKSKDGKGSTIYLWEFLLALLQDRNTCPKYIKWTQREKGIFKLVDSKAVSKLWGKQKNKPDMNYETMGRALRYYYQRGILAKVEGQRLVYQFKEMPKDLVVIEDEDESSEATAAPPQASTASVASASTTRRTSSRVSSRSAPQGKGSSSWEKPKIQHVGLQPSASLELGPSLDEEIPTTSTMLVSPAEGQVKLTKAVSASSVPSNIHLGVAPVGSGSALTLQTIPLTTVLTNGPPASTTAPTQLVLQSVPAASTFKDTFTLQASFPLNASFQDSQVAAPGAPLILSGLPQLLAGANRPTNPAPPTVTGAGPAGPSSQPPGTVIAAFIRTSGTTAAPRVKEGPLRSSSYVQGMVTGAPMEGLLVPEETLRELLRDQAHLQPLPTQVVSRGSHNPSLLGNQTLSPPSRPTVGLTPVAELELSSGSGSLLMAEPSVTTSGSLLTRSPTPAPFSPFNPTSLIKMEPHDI
Chain of HSF1 (Q00613 whole entry): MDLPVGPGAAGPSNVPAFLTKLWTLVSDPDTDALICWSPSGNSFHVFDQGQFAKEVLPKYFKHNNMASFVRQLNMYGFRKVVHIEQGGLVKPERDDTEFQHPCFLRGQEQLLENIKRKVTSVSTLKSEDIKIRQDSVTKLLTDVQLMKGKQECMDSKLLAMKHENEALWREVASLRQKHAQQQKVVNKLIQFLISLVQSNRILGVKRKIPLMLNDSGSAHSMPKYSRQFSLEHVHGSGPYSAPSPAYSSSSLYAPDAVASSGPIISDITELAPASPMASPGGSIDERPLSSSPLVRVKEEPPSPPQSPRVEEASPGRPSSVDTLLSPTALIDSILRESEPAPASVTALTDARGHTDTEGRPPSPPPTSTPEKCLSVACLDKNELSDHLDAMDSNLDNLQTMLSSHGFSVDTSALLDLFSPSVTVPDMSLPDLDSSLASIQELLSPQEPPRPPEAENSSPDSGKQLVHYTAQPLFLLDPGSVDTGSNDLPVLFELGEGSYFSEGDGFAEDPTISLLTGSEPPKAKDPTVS

For the sequence CTGTAC, the binding signal with FEV is 1.44 fold enrichment (6-mer frequency, TF over GST control); with ETV5, 1.34 fold enrichment (6-mer frequency, TF over GST control); in the assay with HSF1, 1.02 fold enrichment (6-mer frequency, TF over GST control); in the assay with SPIC, 1.41 fold enrichment (6-mer frequency, TF over GST control); in the assay with ELF4, 1.33 fold enrichment (6-mer frequency, TF over GST control); in the assay with ELK4, 1.43 fold enrichment (6-mer frequency, TF over GST control). Also, the binding signal with ETV2 is 1.39 fold enrichment (6-mer frequency, TF over GST control); with ELF3, 1.26 fold enrichment (6-mer frequency, TF over GST control); with CRX, 1.06 fold enrichment (6-mer frequency, TF over GST control); with ETV1 it was 1.42 fold enrichment (6-mer frequency, TF over GST control); with ERF, 1.18 fold enrichment (6-mer frequency, TF over GST control); with ETV3L it was 1.35 fold enrichment (6-mer frequency, TF over GST control). Besides, the binding signal is 1.33 fold enrichment (6-mer frequency, TF over GST control) with ETS2; 1.57 fold enrichment (6-mer frequency, TF over GST control) with SPDEF; 1.22 fold enrichment (6-mer frequency, TF over GST control) in the assay with ETV7; 1.36 fold enrichment (6-mer frequency, TF over GST control) with ELF5; 1.31 fold enrichment (6-mer frequency, TF over GST control) in the assay with ETV3; 1.3 fold enrichment (6-mer frequency, TF over GST control) with ETV6.
